# Compound activity: PubChem BioAssay, several laboratories
# The list is not random: actives were taken first. Their share in the collection is about 5.4%.
# DAX1 inh: DAX1 (NR0B1) inhibitors, primary screen, cell-based, HEK293, Gal4-DAX1, luciferase luminescence; Nuclear receptor subfamily 0 group B member 1 (Homo sapiens), P51843; HEK293 Gal4-DAX1 luciferase reporter; inhibition, % at 6.75 µM; hit rate 0.99% among 340,000; AID 504766, 2011;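 active means inhibition above the mean over all tested compounds plus 3 SD, cut at about 4.2% in these data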;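 further: 0% = DAX1-transfected cells with DMSO and 100% = empty-vector control cells with DMSO; inhibition shows as a rise in luminescence from relieved DAX1 repression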
# Target sequence (P51843 207-470 limits assumed): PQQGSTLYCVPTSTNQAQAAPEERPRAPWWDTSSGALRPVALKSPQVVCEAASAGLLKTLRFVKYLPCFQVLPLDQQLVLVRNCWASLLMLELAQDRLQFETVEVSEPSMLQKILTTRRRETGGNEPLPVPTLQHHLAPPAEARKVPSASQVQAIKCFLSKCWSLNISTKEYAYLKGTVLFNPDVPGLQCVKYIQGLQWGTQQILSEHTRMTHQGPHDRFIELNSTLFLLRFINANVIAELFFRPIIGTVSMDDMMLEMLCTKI
# HSF1 inhib: HSF1 inhibitors in luciferase reporter cells, primary screen, cell-based, NIH3T3, luminescence. hit rate 0.77% among 300,000. activity change, negative = inhibition, % at 7.5 µM (by protocol). NIH3T3-HGL HSE-luciferase, MG132-induced, luminescence 8 h; stronger effect = lower value;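 active means more than half of replicate wells show activity change below -50%, luminescence cut by over half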;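 further: luciferase reports HSF-1 transcriptional activity via heat shock element; 0% = median of DMSO wells and -100% = zero luminescence signal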
# AHR activator: AHR activators, primary screen, cell-based, luminescence, luciferase reporter, human. AID 2796, 2010. hit rate 2.5% among 320,000. activation, % at 5 µM. Aryl hydrocarbon receptor (Homo sapiens), P35869. AHR-responsive luciferase reporter cells; in the data active means activation above about 47%;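 further: 0% = vehicle wells and 100% = reference agonist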
# HSF1 activator: HSF-1 activators, primary screen, NIH3T3-HGL cells, MG132 stress, luminescence, single point. NIH3T3-HGL HSF-1 luciferase reporter, 8 h; 100% = twice DMSO control signal. activation, % at 9 µM. hit rate 1.7% among 300,000. AID 504408, 2011;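 active means mean replicate activation of at least 50% with a set share of replicates each reaching 50%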;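 further: 0% = median of the neutral control wells and 100% = twice that signal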
# FXN GAA850 act: FXN promoter activators, primary screen, cell-based, luciferase luminescence, HEK293 lucGAA850; activation, % at 6 µM; hit rate 0.56% among 360,000; AID 540364, 2011; HEK293 lucGAA850 FXN promoter luciferase reporter, 24 h; percent of 10 µM SAHA response;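 active means activation above the average of all compounds screened plus 3 SD, cutoff fixed separately per campaign, cut at about 7.5% in these data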;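 further: 0% = DMSO wells and 100% = 10 µM SAHA wells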
# GAA30 FXN cntr: GAA30 FXN promoter activators, confirmation, counter-screen for GAA850 frataxin promoter activator project, cell-based, luminescence, HEK293, lucGAA30, triplicate | activation, % at 6 µM | hit rate 66% among 1,900 | HEK293 lucGAA30 FXN promoter luciferase, 24 h; DMSO = 0%, 5 µM ipriflavone = 100% | AID 588350, 2011 | shares compounds with FXN GAA850 act;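 active means mean activation above the mean of solvent-only control wells plus 3 SD, cut at about 22% in these data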;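 further: counterscreen of GAA850 promoter hits where activity marks nonselective or luminescence artifacts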
# GAA850 confirm: FXN GAA850 promoter activators in reporter cells, confirmation, cell-based, luminescence, HEK293 lucGAA850, triplicate; shares compounds with FXN GAA850 act; HEK293 lucGAA850 FXN promoter luciferase reporter, 24 h; 100% = activation by SAHA; activation, % at 6 µM; hit rate 86% among 1,900; AID 588351, 2011;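 active means mean activation above a set limit taken from the primary screen, cut at about 8% in these data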;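 further: 0% = DMSO wells and 100% = 10 µM SAHA wells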
# The depositor's hits bear a star; ? = inconclusive; nt = not tested or not shown.
SMILES,DAX1 inh,HSF1 inhib,AHR activator,HSF1 activator,FXN GAA850 act,GAA30 FXN cntr,GAA850 confirm
Cn1ncc2c1ncn1nc(CCc3ccccc3)nc21,4,-8,4,1,9.1*,106*,29*
Cc1nn(CCCC(=O)NCc2ccco2)c(=O)c2nn(-c3ccccc3)c(C)c12,0,-1,1,-1,5,nt,nt
CCCSc1nnc(-c2ccccc2N)c(=O)[nH]1,3,-3,10,-3,11*,90*,28*
CCN(CC)CCn1c2ccccc2c2nc3ccc([N+](=O)[O-])cc3cc21,nt,89,6,121*,11*,24*,28*
CCOC(=O)CNC(=S)N(Cc1cccs1)C1CCCCC1,0,0,-6,-4,8.0*,13,9.2*
COCCCN(C(=S)NC(=O)C12CC3CC(CC(C3)C1)C2)c1c(N)n(Cc2ccccc2)c(=O)[nH]c1=O,2,-5,2,2,8.4*,13,8.2*
O=C(Oc1oc(-c2ccco2)nc1C=Nc1ccccc1)c1ccco1,0,6,2,-2,0,nt,nt
Cc1ccc(-n2c(C)nn(CCOc3ccccc3)c2=O)cc1,1,11,11,23,9.3*,98*,27*
Cc1ccc(S(=O)(=O)Cn2nnnc2C(C(C)C)N2CCc3ccccc3C2)cc1 (stereo unspecified),0,5,14,8,10*,8,7.7*
CCOC(=O)N1CCN(Cc2nc3cc(NC(=O)CC(C)C)ccc3n2CC)CC1,1,-5,-1,3,-4,nt,nt
CN(C)CCNC(=O)c1cccc2nc3cccc(F)c3nc12,1,nt,nt,nt,25*,-3,142*
CC(C)(C)c1csc(N/N=C/c2cccnc2)n1,0,0,28,1,7.9*,91*,37*
COc1cc(CNc2ccc3[nH]c(=O)[nH]c3c2)ccc1OCc1ccc(C)cc1,-2,16,nt,13,9.0*,74*,30*
Cc1cc(Nc2ccccc2)nc(N2CCOCC2)n1,0,3,25,23,0,nt,nt
CCOC(=O)c1cnc(-c2ccccc2)nc1N(C)C,3,13,33,16,8.7*,120*,41*
COc1ccc(-n2c(=S)[nH]c3cc(C(=O)Nc4ccc(OC)c(OC)c4)ccc3c2=O)cc1,-1,1,5,-8,11*,8,6
CC(C)(C)OC(=O)N1CCC(c2c(C(=O)N3CCN(C(=O)c4ccco4)CC3)cnn2-c2ccc(F)cc2F)CC1,0,0,3,3,0,nt,nt
N#CCSc1ccc2nc(-c3ccccc3)cn2n1,2,25,31,36,7.7*,119*,31*
CC(C)Cn1c(=O)[nH]c(=O)c2c(C(F)(F)F)cc(-c3ccccc3)nc21,1,nt,2,nt,7.7*,-4,16*
CCc1ccccc1NC(=O)CSc1nnc(Cn2cnc3ccccc32)o1,-1,-3,6,6,-1,nt,nt
CCOc1ccc(CC2S/C(=N/N=C/c3ccco3)NC2=O)cc1 (stereo unspecified),2,-2,2,15,-2,nt,nt
Cc1cc(C)cc(N=Cc2ccc([N+](=O)[O-])s2)c1,0,11,3,8,16*,1,6
Cc1ccccc1C(=O)NC(=S)Nc1sc2c(c1C#N)CCCC2,-1,23,0,39,3,nt,nt
O=C(N/N=C/c1ccc(OC(=O)c2ccco2)cc1)c1ccccn1,nt,10,24,36,7.8*,115*,33*
O=[N+]([O-])c1ccc(S(=O)(=O)NN=Cc2ccc(Cl)c(Cl)c2)cc1,2,nt,nt,nt,2,nt,nt
SMILES,DAX1 inh,HSF1 inhib,AHR activator,HSF1 activator,FXN GAA850 act,GAA30 FXN cntr,GAA850 confirm
CCOc1ccccc1NC(=O)Cn1nnc(-c2ccc(OCC)c(OCC)c2)n1,-1,-2,2,1,1,nt,nt
NC(=O)c1cc([N+](=O)[O-])ccc1NCc1cccnc1,0,5,16,7,6,nt,nt
CCn1c(SCc2nc3ccccc3s2)nc2cc(S(=O)(=O)N3CCOCC3)ccc21,2,41,9,69*,12*,81*,33*
Cn1cccc1/C=C(/C#N)C(N)=S,-1,3,-3,15,-1,nt,nt
Cn1cc(C(=O)O)c(-c2ccc3c(c2)OCCCO3)n1,2,-6,-1,-3,1,nt,nt
CC[C@@]12C(=O)N(c3cccc(Br)c3)C(=O)N1[C@H](c1ccc(Cl)cc1)[C@@H]1C(=O)N(C3CCCCC3)C(=O)[C@@H]12,-1,3,3,-12,11*,6,15*
CCc1nnc(NS(=O)(=O)c2ccc(NC(=O)c3ccccc3O)cc2)s1,1,-7,0,-11,0,nt,nt
CC(C)Cc1nc(SCC(=O)NCC2CCCO2)c2c(=O)n(C)c(=O)n(C)c2n1 (stereo unspecified),0,-11,-1,0,1,nt,nt
Cc1ccc2[nH]c3ccccc3c(=O)c2c1,0,12,6,47,2,nt,nt
CC[C@]12c3[nH]c4ccc(OC)cc4c3CCN1C(=O)C(CC(=O)NCC13CC4CC(CC(C4)C1)C3)C[C@@H]2C(=O)N1CCN(C(=O)c2ccco2)CC1 (stereo partly specified),-1,nt,nt,nt,15*,2,11*
O=C(CSc1nc(-c2ccccc2)cs1)NCCCN1CCCC1=O,1,nt,14,nt,0,nt,nt
CN(C)C(=O)CCC(=O)N1CCCC(C(=O)c2ccc3c4c(cccc24)CC3)C1 (stereo unspecified),0,-5,3,-8,10*,44*,13*
Cc1snc(SCC(=O)c2ccc(F)cc2)c1C#N,1,7,0,13,8.2*,79*,28*
Cc1ccc(-c2nn(-c3ccccc3)cc2/C=N/O)cc1,0,-6,8,-2,0,nt,nt
C=CCn1c2ccccc2c(=O)c2cc(C#CC3(O)CCCCC3)ccc21,3,-44,22,-49,11*,104*,55*
O=C(Nc1ccc(S(=O)(=O)N2CCOCC2)cc1)c1cc([N+](=O)[O-])ccc1Cl,2,43,-2,?,-2,nt,nt
